Drawing on PubChem BioAssay (Tox21), this text covers Potency and outcome for 26 compounds.

Unmarked numbers belong to inactive results. Results filed as inconclusive are left out. Calls of active or inactive are those of the source. Unless noted, the call rests on the fitted dose curve; in most records, active means well fitted curve in the direction sought with a large enough effect in the repeat runs; inconclusive means weak or mixed curves; inactive means no such curve, though single readings can be large; an effect the other way counts as inactive or inconclusive.

Assay [1] has as its target Estrogen receptor (Homo sapiens) (UniProt P03372). As to the kind of experiment: qHTS assay to identify small molecule agonists of the estrogen receptor alpha (ER-alpha) signaling pathway in the presence of an antagonist (AID 1259383; calls by dose curve; further: top concentration of the series differs between compounds; nearly all actives have a fitted effect of over 15% in size). A digest of the protocol: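 Quantitative HTS confirmation: compounds titrated at 15 concentrations onto estrogen-deprived VM7Luc4E2 cells carrying a four-ERE luciferase construct, with ICI-182,780 present at 10.0nM final. Signal is luminescence after 22hr exposure.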
(qHTS replaces the single test concentration by a dilution series.)

Assay [2] in a line: qHTS assay to identify small molecule agonists of the estrogen receptor alpha (ER-alpha) signaling pathway in the presence of an antagonist - cell viability counter screen (AID 1259386).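 Further: series mostly up to about 92 µM; cells exposed to compounds for 22 h at 37 °C before the viability read; nearly all actives have a fitted effect of over 30% in size.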 An outline of the steps: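 The test measures whether compounds kill ER-alpha reporter cells (VM7Luc4E2) under antagonist co-treatment (ICI-182,780, 10.0nM). Fluorescence from CellTiter-Fluor is read after a 22hr exposure.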

Assay [3] deals with Progesterone receptor (Homo sapiens) (UniProt P06401). As to the kind of experiment: qHTS assay to identify small molecule agonists of the progesterone receptor (PR) signaling pathway (AID 1346784; calls by dose curve; further: nearly all actives have a fitted effect of over 30% in size). A digest of the protocol:
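Fluorescence from LiveBLAzer B/G FRET substrate cleavage (2 hr, RT) reported PR activation in PR-UAS-bla HEK 293T cells treated 16 hr at 37C/5% CO2 with compounds; medium contained 2% charcoal-stripped FBS.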

For assay [4] the target is unchanged. As to the kind of experiment: qHTS assay to identify small molecule antagonists of the progesterone receptor (PR) signaling pathway (AID 1346795; active means well fitted inhibition curve with a large enough effect in the signal ratio in the repeat runs, not every such curve was filed as active; the % refers to the signal ratio; further: potency means the concentration at half of the fitted maximal effect). An outline of the steps: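 Fluorescence intensity measured 2 hr after adding beta-lactamase FRET substrate to PR-UAS-bla HEK293T cells that had been co-treated 16 hr with compound and 1 nM R5020 (final concentration) in 2% charcoal-stripped FBS.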

A short description of assay [5]: qHTS assay to identify small molecule antagonists of the progesterone receptor (PR) signaling pathway - cell viability counter screen (AID 1346798). Further: series mostly up to about 92 µM; nearly all actives have a fitted effect of over 50% in size. A digest of the protocol: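 CellTiter-Glo luminescence; PR-UAS-bla HEK293T, 3,000 cells/well; compound + R5020, 16 hr, 37C/5% CO2; 30 min RT before read.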
Assay [6] is described as follows: qHTS assay to identify small molecule agonists of the progesterone receptor (PR) signaling pathway - cell viability counter screen (AID 1346799; calls by dose curve; further: nearly all actives have a fitted effect of over 45% in size). A digest of the protocol: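 In parallel with the beta-lactamase readout, cytotoxicity toward PR-UAS-bla HEK293T cells was measured by CellTiter-Glo luminescence following 16 hr compound incubation in 2% charcoal-stripped FBS medium.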

A short description of assay [7]: qHTS assay to identify small molecule antagonists of the TGF-beta/Smad signaling pathway - cell viability counter screen (AID 1346824). Further: nearly all actives have a fitted effect of over 50% in size. A digest of the protocol: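 SBE-bla HEK 293T cells were plated overnight at 37 C, then given compounds in DMSO plus TGF-beta1 (added as 0.25 ng/mL solution) for 5 hr. After the bla read, CellTiter-Glo was added to the same wells and luminescence read after 30 min at room temperature.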

The nature of assay [8]: qHTS assay to identify small molecule agonists of the TGF-beta/Smad signaling pathway - cell viability counter screen (AID 1346829). Further: top concentration of the series differs between compounds; nearly all actives have a fitted effect of over 45% in size. A digest of the protocol:
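Compound-treated SBE-bla HEK 293T cells (5 hr, 37 C) were assessed for viability with CellTiter-Glo in parallel with the reporter read.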

Assay [9] is described as follows: qHTS assay to identify small molecule agonists or antagonists of the thyroid stimulating hormone receptor (TSHR) signaling pathway - wild type cell line counter screen (AID 1259384; calls by dose curve). A digest of the protocol: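 Wild-type HEK293 cells were plated 18 h at 37 C/5% CO2, pin-dosed with compound plus Ro20-1724 medium, held 30 min at room temperature, then given cAMP-d2 and anti-cAMP-cryptate; fluorescence was read after 1 h. Fifteen concentrations, triplicate.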

Chain of Estrogen receptor (Homo sapiens) (P03372 whole entry, looked up): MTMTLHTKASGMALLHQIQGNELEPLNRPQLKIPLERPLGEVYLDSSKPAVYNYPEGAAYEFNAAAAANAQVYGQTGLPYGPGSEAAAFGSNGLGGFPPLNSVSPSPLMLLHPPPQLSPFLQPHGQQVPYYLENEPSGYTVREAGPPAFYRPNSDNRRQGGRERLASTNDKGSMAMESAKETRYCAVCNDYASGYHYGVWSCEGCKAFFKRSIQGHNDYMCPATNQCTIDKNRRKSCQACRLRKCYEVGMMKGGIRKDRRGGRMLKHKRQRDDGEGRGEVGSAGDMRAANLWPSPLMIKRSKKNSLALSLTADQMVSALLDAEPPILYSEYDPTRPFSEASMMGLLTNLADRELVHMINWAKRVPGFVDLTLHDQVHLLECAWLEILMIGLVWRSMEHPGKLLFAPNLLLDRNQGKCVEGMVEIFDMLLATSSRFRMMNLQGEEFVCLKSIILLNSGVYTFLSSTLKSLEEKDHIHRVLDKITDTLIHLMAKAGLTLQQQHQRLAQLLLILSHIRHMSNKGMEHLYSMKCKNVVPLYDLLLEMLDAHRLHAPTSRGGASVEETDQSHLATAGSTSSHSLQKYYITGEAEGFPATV
Chain of Progesterone receptor (Homo sapiens) (P06401 whole entry, looked up): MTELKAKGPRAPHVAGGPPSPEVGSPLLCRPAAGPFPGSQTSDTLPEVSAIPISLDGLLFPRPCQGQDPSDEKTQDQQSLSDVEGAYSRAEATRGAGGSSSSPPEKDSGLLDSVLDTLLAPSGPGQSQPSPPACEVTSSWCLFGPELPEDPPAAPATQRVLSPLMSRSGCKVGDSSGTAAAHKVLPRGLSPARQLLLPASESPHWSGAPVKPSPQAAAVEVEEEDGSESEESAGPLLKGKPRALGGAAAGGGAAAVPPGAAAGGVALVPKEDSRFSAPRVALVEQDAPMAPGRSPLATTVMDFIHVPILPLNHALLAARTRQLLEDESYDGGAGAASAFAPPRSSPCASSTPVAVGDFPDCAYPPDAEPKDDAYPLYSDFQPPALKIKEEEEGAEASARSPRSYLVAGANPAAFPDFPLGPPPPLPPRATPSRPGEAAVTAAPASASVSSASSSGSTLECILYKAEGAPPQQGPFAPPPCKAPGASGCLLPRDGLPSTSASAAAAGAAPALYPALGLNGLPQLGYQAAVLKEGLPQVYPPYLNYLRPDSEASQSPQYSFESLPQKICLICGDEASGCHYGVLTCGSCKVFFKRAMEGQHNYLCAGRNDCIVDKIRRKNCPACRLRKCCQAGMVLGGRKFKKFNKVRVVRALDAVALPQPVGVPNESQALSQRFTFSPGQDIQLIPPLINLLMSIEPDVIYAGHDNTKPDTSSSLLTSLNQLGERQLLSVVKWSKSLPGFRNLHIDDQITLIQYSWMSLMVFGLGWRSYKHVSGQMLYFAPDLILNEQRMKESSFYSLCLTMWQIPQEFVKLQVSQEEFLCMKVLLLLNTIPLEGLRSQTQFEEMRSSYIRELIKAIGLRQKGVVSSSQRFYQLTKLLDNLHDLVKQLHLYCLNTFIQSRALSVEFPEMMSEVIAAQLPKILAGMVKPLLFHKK

`CCCCCCC(O)CO` (stereo not given): the Potency entry in assay [1], in assay [3], in assay [4] and in [6] was “inactive” in each case. The outcome in [2], in [5], in assay [7] and in [8] was inactive.
On to `CCCCCCCCCCCBr`, for which the Potency entry in assay [1], in assay [3], in [4] and in assay [6] was “inactive” each time. The result in assay [2], in assay [5], in assay [7] and in [8] was inactive.
Take `CCCCCCCC(=O)N(C)C`: the Potency entry in [1], in assay [3], in assay [4] and in assay [6] was “inactive” each time. Further, the result in assay [2], in [5], in [7] and in assay [8] was inactive.
For `Cc1nc2ccc(Cl)cc2[nH]1`, the Potency result in [1], in [3], in assay [4] and in [6] was “inactive” throughout. Also, the compound was called inactive in assay [9], in [2], in assay [7] and in assay [8].
As for `Cc1ccccc1OCC(=O)O`, the Potency result in assay [1], in [3], in [4] and in assay [6] was “inactive” each time. Besides, the result in assay [2], in assay [5], in assay [7] and in [8] was inactive.
On to `CC(=O)/C=C/C=C1/C2CCC(C2)C1(C)C` (stereo not given), for which the Potency result in assay [1], in assay [3], in [4] and in assay [6] was “inactive” throughout. Further, the outcome in [9], in assay [2], in assay [7] and in assay [8] was inactive.
Regarding `CCCC(=O)C(CC)Sc1ccoc1C` (stereo not given), the Potency result in assay [1], in assay [3], in [4] and in assay [6] was “inactive” each time. Moreover, the call in assay [9], in [2], in assay [7] and in assay [8] was inactive.
For the compound `CC(C)c1cc(C(C)C)cc(C(C)C)c1`, the Potency result in assay [1], in [3], in assay [4] and in assay [6] was “inactive” each time. Further, the outcome in [2], in assay [5], in assay [7] and in assay [8] was inactive.
As to `O=S(=O)(O)c1ccc(Cl)cc1`, the Potency entry in [1], in assay [3], in assay [4] and in assay [6] was “inactive” in each case. Moreover, the outcome in assay [2], in assay [5], in assay [7] and in assay [8] was inactive.
In the case of `Nc1ccc(C(=O)NCC(=O)O)cc1`, the Potency result in [1], in assay [3], in assay [4] and in assay [6] was “inactive” throughout. In addition, the result in assay [2], in assay [5], in [7] and in assay [8] was inactive.
With `O=S(=O)(O)CC(O)CCl` (stereo not given), the Potency result in [1], in assay [3], in assay [4] and in assay [6] was “inactive” in each case. For the same compound, the result in assay [2], in assay [5], in assay [7] and in assay [8] was inactive.
Consider `CCOC(=O)c1ccc(N(C)C)cc1`, for which the Potency entry in assay [1], in assay [3], in assay [4] and in [6] was “inactive” in each case. Further, the outcome in assay [2], in assay [5], in assay [7] and in assay [8] was inactive.
For the compound `BrCCOc1ccccc1`, the Potency entry in assay [1], in [3], in [4] and in assay [6] was “inactive” in each case. Also, the result in [2], in assay [5], in [7] and in assay [8] was inactive.
On to `N[C@H]1C(O)O[C@H](CO)[C@@H](O)[C@@H]1O` (stereo not given in full), for which the Potency entry in [1], in assay [3], in [4] and in [6] was “inactive” each time. The compound was called inactive in assay [9], in assay [2], in [7] and in assay [8].
Turning to `CC(C)(C)OC(=O)c1ccccc1C(=O)O`, the Potency result in [1], in [3], in assay [4] and in [6] was “inactive” throughout. In addition, the result in assay [9], in assay [2] and in [7] was inactive.
Consider `Cc1ccc2cccnc2c1`, for which the Potency result in assay [1], in [3], in [4] and in [6] was “inactive” each time. In addition, the outcome in assay [2], in [5] and in assay [8] was inactive.
Turning to `Nc1nc(Cl)cc(Cl)n1`, the Potency result in assay [1], in [3] and in assay [4] was “inactive” in each case. Further, the result in assay [2], in assay [5], in [7] and in assay [8] was inactive.
On to `CO/N=C(\C(=O)O)c1csc(NC(=O)CCl)n1`, for which the Potency result in [1], in [3], in assay [4] and in assay [6] was “inactive” throughout. For the same compound, the result in [2] and in assay [7] was inactive.
For the compound `CC(C)(C)c1ccc(N)cc1`, the Potency entry in assay [1], in assay [3], in assay [4] and in assay [6] was “inactive” throughout. In addition, the result in assay [2], in assay [5], in assay [7] and in [8] was inactive.
Regarding `COC(=O)c1c(C)cc(O)c(C)c1O`, the Potency result in assay [1] and in assay [3] was “inactive” each time. Besides, the result in [2], in [5], in assay [7] and in assay [8] was inactive. In addition, in [4], the Potency was 19.3 µM (active).
For the compound `CC(=O)SC[C@@H](C)C(=O)N1CCC[C@H]1C(=O)N[C@@H](Cc1ccccc1)C(=O)O`, the Potency entry in assay [1], in [3], in [4] and in [6] was “inactive” throughout. Also, the compound was classed as inactive in assay [9], in [2], in assay [7] and in [8].
Turning to `N#Cc1ccccc1C#N`, the Potency result in [1], in assay [3], in [4] and in assay [6] was “inactive” in each case. The result in assay [2], in assay [5], in [7] and in assay [8] was inactive.
In the case of `C=CCCCCCCCCOC(C)=O`, the Potency result in assay [1], in assay [3], in assay [4] and in assay [6] was “inactive” each time. For the same compound, the result in [2], in assay [5], in assay [7] and in assay [8] was inactive.
Take `CC(C)(C)C(=O)CC(=O)C(C)(C)C`: the Potency result in [1], in assay [3], in assay [4] and in assay [6] was “inactive” in each case. In addition, the compound was classed as inactive in assay [9], in assay [2], in [7] and in [8].
On to `CC(C)=CCC/C(C)=C\C#N`, for which the Potency entry in [1], in assay [3] and in assay [4] was “inactive” throughout. Further, the call in assay [9], in assay [2], in assay [7] and in [8] was inactive.
For `CSC(=O)c1cccc2nnsc12`, the Potency result in assay [1] and in [3] was “inactive” throughout. Moreover, the compound was classed as inactive in assay [9], in assay [2], in assay [5], in assay [7] and in assay [8].
